Measurements from PubChem BioAssay AID504725 (Broad Institute, 2011).
Results with a measured potency or affinity are listed apart. Unmarked numbers belong to inactive results. No rule for the calls is given here.

The compounds below were run against KSHV LANA C-terminal domain (residues 932-1162) binding to LBS DNA (UniProt O40947) (assay: KSHV LANA DNA-binding disruption – biochemical, fluorescence polarization, cherry-picked samples, dose response (AID 504725)). Conditions: MBP-C-LANA / FAM-LBS DNA fluorescence polarization, percent change from plate compound-well median; series mostly up to 35 µM; activity change, negative = inhibition: at the top concentration.

Row | SMILES | activity change, negative = inhibition [%]
1 | CN1CCN(C(=S)c2ccc(N(C)C)cc2)CC1 | 1.86
2 | COC(=O)c1ccc(Oc2nc(Nc3ccc(F)cc3)nc(N3CCCC3)n2)cc1 | -0.261
3 | Cc1ccc(S(=O)(=O)/N=C2/C=C(Sc3ncn[nH]3)C(=O)c3ccccc32)cc1 | -4.55
4 | Cc1c(NC(=O)CCC2CCCCC2)cc(C(=O)N2CCOCC2)cc1[N+](=O)[O-] | -0.626
5 | CC(C)N(Cc1ccccc1)C(=O)Cn1c(=O)cnc2ccccc21 | -0.878
6 | O=C(O)c1cccc(NC2=Nc3cccc4cccc2c34)c1 | -2.81
7 | Cc1cc(NC(=O)CSc2nnc(COc3cccc(C)c3C)n2C)no1 | 0.641
8 | CCN1/C(=C2/SC(=S)N(NC(C)=O)C2=O)Sc2ccc(OC)cc21 | -98.7
9 | Cc1ccc(/C=C/S(=O)(=O)N2CCC(C(=O)O)CC2)cc1 | -6.1
10 | Cc1cc2nc(SCCN3CCOCC3)[nH]c2cc1C | 1.27
11 | Cn1c(=O)c2c(nc(N/N=C/c3ccc(OC(=O)c4ccco4)cc3)n2Cc2ccc(F)cc2)n(C)c1=O | 1.89
12 | O=C(O)/C=C/c1ccccc1Oc1ccccc1 | 1.51
13 | Cc1ccc2cccc(OCC(=O)NCCC3=CCCCC3)c2n1 | -1.65
14 | CCOC(=O)CN1NC2(CCCCCC2)NC1=S | 1.87
15 | CCc1ccc(C2CC(c3cccc(Cl)c3)n3nc(N)nc3N2)cc1 (stereo not drawn) | 2.28
16 | C=CCN1C(=O)/C(=c2\sc3nc(=O)c(Cc4ccccc4Cl)nn3c2=O)c2ccccc21 | -0.488
17 | COC(=O)Cn1c(=NC(=O)c2sc3ccccc3c2Cl)sc2cc(S(N)(=O)=O)ccc21 | -2.44
18 | O=C(/C=C\c1ccccc1)Oc1cccc2cccnc12 | 0.031
19 | Cc1noc(C)c1C(=O)N1CCN(c2ccc(OCc3ccccc3)cc2)CC1 | -16.3

Row | SMILES | activity change, negative = inhibition [%]
20 | CC1Cc2ccccc2N1C(=O)CCS(=O)(=O)c1cccs1 (stereo not drawn) | 1.13
21 | NNC(=S)Nc1ccc(S(=O)(=O)N2CCOCC2)cc1 | 3.24
22 | Oc1[nH]c2ccccc2c1N=Nc1ccccc1F | 16.6
23 | Cc1ccc(S(=O)(=O)/N=C/c2ccc(N(C)C)cc2)cc1 | -1.14
24 | COc1ccc(C(=O)N/N=C/c2ccc(OC)c(COc3ccccc3)c2)cc1 | 1.35
25 | CN(C)c1ccc(/C=C/C(=O)c2ccc(O)cc2)cc1[N+](=O)[O-] | 2.32
26 | Cc1cc(N)ccc1N=Nc1c(C)n(C)n(-c2ccccc2)c1=O | -0.045
27 | CC[C@H](C)[C@H](NC(N)=O)C(=O)Nc1ccc(NC(C)=O)cc1 | 3.35
28 | Nc1ccc2c(O)cc(S(=O)(=O)O)cc2c1 | -8.96
29 | CCN(C(=O)COC(=O)c1ccc([N+](=O)[O-])o1)C1CCCCC1 | -4.41
30 | COC(=O)C1=COC(C)C2CN3CCc4c([nH]c5ccccc45)C3CC12 (stereo not drawn) | 0.07
31 | Cc1ccc(S(=O)(=O)Nc2ccc(Br)cc2C(NCC(=O)O)c2ccccc2)cc1 (stereo not drawn) | 11.3
32 | CC(C)Cc1nc(SCC(=O)Nc2nnc(CC(C)C)s2)n[nH]1 | 1.85
33 | CC1=[N+](C)N(c2ccccc2)C(=O)C1N=C/C=C/c1ccccc1 (stereo not drawn) | -1.31
34 | Oc1ccccc1C=Nc1ccccc1-c1nc2ccccc2[nH]1 | 0.308
35 | C/C(=N/NC(=O)c1cc(O)c(O)c(O)c1)c1ccc([N+](=O)[O-])cc1 | -9.97
36 | O=C(CSc1nc2ccccc2[nH]1)Nc1cccc(S(=O)(=O)N2CCOCC2)c1 | -1.75
37 | COc1cccc(NC(=O)CN(C)C(=O)c2cc3ccccc3cc2OC)c1 | 1.7
38 | COc1ccc(N=Nc2nc3ccc(Br)cc3n2C)cc1 | -10.5
